Data published in PubChem BioAssay (NCI).
Several values for one entry are separate records, joined by “and”; a condition that tells them apart may be missing. Identical values can stand only once. The panel holds about 83,000 compounds, 20% with a hit somewhere; the sample as a whole holds those more often.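 Growth was measured after 48 h exposure to one concentration of compound in 96-well plates. Values under 10 count as active.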 Activity calls are given as the source filed them.

The compounds below were run on HL-60(TB) leukemia (assay: NCI-60 one-dose screen, 48 h (100 = growth as untreated, 0 = no growth, -100 = all killed)). Details: 10 µM unless noted.
In the case of `CCN(CC)C(=S)SC(SC(=S)N(CC)CC)C(=O)c1nnn(-c2ccc([N+](=O)[O-])cc2)c1C`, the growth is reported as 82.4% (inactive). In the case of `COc1ccc(C2C(C#N)=C(N)Oc3n[nH]c(-c4cccs4)c32)cc1I` (centres undefined), the growth is reported as 54.2% (inactive). In the case of `CCN1CCN(c2cc(C(=O)Nc3nc(-c4cc(OC)c(OC)c(OC)c4)cs3)cc(C(F)(F)F)c2)CC1`, the growth is reported as 41.4% (inactive). For `N#C/C(=C/c1ccc([N+](=O)[O-])cc1)n1nnc2cc(F)c(F)cc21`, the growth was 62.7% (inactive). For `CN1CCN(c2ccc(C(=O)Nc3cccc(C#Cc4cccc5[nH]nc(N)c45)c3)cc2C(F)(F)F)CC1`, the growth was -36.1% (active). With `CS(=O)(=O)Nc1cc(-c2ccc3ncnc(Nc4ccc5c(cnn5Cc5ccccn5)c4)c3c2)cnc1Cl` the growth was 56.5% (inactive). In the case of `CC(C)C(C)(C)C(=O)C(C)(C)C(C)(C)C`, the growth is reported as 135% (inactive). For `c1ccc2c(c1)oc1c3c(ccc12)NCCC3`, the growth was 91.8% (inactive). `COc1cc(C2CC(c3ccc(Cl)cc3)=NN2c2ccc(Cl)cc2)cc(OC)c1OC` (centres undefined) was tested, and the growth was 97.9% (inactive). In the case of `CC(=O)c1ccc2c(c1)N(CCCN1CCN(CCO)CC1)c1ccccc1S2`, the growth is reported as 73.9% (inactive) and 2.94% (active). With `COc1c(CNC(=O)CCl)cc2[nH]c(C)cc2c1CNC(=O)CCl` the growth was 39.4% (inactive). With `COc1ccc(-c2nocc2-c2cc(OC)c(OC)c(OC)c2)cc1` the growth was -14.7% (active). In the case of `Nc1c(C(=O)Nc2cccc(F)c2)sc2nc3c(cc12)C(=O)CCC3`, the growth is reported as 31.2% (inactive). In the case of `Cc1ccc(C(=O)NN)cc1`, the growth is reported as 124% (inactive). In the case of `CC(C)OCc1cc(CN2CCN(c3cccc(Cl)c3)CC2)c(O)c2ncccc12`, the growth is reported as -46% (active). With `Cc1cc(N)c2ccccc2[n+]1CCCCCCCCCC[n+]1c(C)cc(N)c2ccccc21` the growth was -65% (active) and -69.4% (active). For `Cn1c([N+](=O)[O-])cnc1/C=C1\Oc2ccc(Cl)cc2C1=O`, the growth was -2.57% (active). For `COc1ccc(-c2cn(-c3cc(OC)c(OC)c(OC)c3)c(=O)n2C(C)=O)cc1`, the growth was 32.2% (inactive). `COc1cc(NCCN=C(N)NC(N)=NC(C)C)c2ncccc2c1` was tested, and the growth was 74.8% (inactive). `O=S(=O)(NCCNc1nccc(-c2c(-c3cccc(F)c3)nc3occn23)n1)c1cccc2ccccc12` was tested, and the growth was 51.9% (inactive). `CCCC1CCC(O)(C(C)(O)C(=O)NC2C(=O)N3NCCCC3C(=O)N(O)C(C)C(=O)N3NCCCC3C(=O)N3NCC(O)CC3C(=O)NC(C)C(=O)OC2C(C)C)OC1CC` (centres undefined) was tested, and the growth was -91.3% (active). In the case of `CCOC(=O)C1=C(N)Oc2cc(OC)ccc2C1c1ccc(F)c(F)c1` (centres undefined), the growth is reported as -9% (active). With `C#CCOc1ccc2ncnc(Nc3ccc(NC(=O)CCl)cc3)c2c1` the growth was -57.5% (active). With `CCOc1ccc(/C=N/Nc2cc(C)nc3ccc(Cl)cc23)cc1` the growth was -51.7% (active). For `CCSc1nnc2c3cc(Br)ccc3n(C)c2n1`, the growth was 110% (inactive). In the case of `CCOC(=O)c1c(C)[nH]c(C)c1C=O`, the growth is reported as 71.4% (inactive). In the case of `Cc1nc2nc(C(F)(F)F)[nH]c2nc1C`, the growth is reported as 98.8% (inactive). With `O=C(CN1C(=O)S/C(=C\C(Cl)=C\c2ccccc2)C1=O)NCCc1ccc(O)cc1` the growth was 3.33% (active). For `CC(C)(C)[Si](C)(C)O[C@H]1C(=O)C=CN2CC=C[C@@H]12`, the growth was 89.5% [100 µM] (inactive). In the case of `COc1ccc(C(=O)c2c(N)nc3n2CCCC3)cc1OC`, the growth is reported as 94.1% (inactive). In the case of `COc1ccc(-c2c(N)noc2-c2cc(OC)c3c(c2)OCCO3)cc1`, the growth is reported as -30.8% (active). `COc1ccc(NC(=O)C(=O)c2c[nH]c3ccc(F)cc23)cc1` was tested, and the growth was 79% (inactive). In the case of `CCCCC1CCCCN1C(=O)OCC` (centres undefined), the growth is reported as 128% (inactive). With `CCc1ccccc1-n1c(-c2ccc(Cl)cc2)cc(-c2ccc(OC)cc2)c(C#N)c1=O` the growth was 68.8% (inactive). With `CN(CCC(=O)/C(=C\c1ccccc1)c1ccc(Cl)cc1)Cc1ccccc1` the growth was 41% (inactive). With `Oc1ccc(CCn2c(O)c(/C=C3\CN=c4ccccc4=N3)sc2=S)cc1` the growth was 19.5% (inactive). In the case of `O=C(O)c1ccc2c(c1)CCC2`, the growth is reported as 68.3% (inactive). For `O=C(Nc1cccc2ccccc12)NC1CC1`, the growth was 108% (inactive). For `CCOC(=O)C1OC2(CCCC2)OC1C(=O)OCC` (centres undefined), the growth was 87.4% (inactive).
